According to the supplement of paper PMC11732987, “Enantioselective OTUD7B fragment discovery through chemoproteomics screening and high-throughput optimisation” (Communications Chemistry, 2025):

Assays:
Test in all cases: log2 ratio of Biotin-Ahx-Ub-VS probe labelling (fragment/DMSO); higher = less target engagement (more negative = stronger competition), active = hit call of the paper (q ≤ 0.05, log2 ratio ≤ -1)
Settings in all cases: compound concentration: 200 uM; treatment time: 3 h
USP34 = USP34 (UniProt Q70CQ2)
Summary of the method: (§1)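 Each value is an average log2 ratio of fragment to vehicle, tested by unpaired t-test. The underlying Spectronaut label-free quantities were global-median-normalised, and only proteins with ≥2 unique peptides were included. Triplicate HEK293T lysate samples (495 µg) were exposed to fragment at 200 µM or vehicle for 3 h, then to Biotin-Ahx-Ub-VS at 0.5 µM final for 1 h, before NeutrAvidin enrichment of labelled DUBs, LysC and trypsin digestion, and diaPASEF LC-MS/MS.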

USP36 = target: T1, USP36 (UniProt Q9P275)
T1 sequence (whole entry): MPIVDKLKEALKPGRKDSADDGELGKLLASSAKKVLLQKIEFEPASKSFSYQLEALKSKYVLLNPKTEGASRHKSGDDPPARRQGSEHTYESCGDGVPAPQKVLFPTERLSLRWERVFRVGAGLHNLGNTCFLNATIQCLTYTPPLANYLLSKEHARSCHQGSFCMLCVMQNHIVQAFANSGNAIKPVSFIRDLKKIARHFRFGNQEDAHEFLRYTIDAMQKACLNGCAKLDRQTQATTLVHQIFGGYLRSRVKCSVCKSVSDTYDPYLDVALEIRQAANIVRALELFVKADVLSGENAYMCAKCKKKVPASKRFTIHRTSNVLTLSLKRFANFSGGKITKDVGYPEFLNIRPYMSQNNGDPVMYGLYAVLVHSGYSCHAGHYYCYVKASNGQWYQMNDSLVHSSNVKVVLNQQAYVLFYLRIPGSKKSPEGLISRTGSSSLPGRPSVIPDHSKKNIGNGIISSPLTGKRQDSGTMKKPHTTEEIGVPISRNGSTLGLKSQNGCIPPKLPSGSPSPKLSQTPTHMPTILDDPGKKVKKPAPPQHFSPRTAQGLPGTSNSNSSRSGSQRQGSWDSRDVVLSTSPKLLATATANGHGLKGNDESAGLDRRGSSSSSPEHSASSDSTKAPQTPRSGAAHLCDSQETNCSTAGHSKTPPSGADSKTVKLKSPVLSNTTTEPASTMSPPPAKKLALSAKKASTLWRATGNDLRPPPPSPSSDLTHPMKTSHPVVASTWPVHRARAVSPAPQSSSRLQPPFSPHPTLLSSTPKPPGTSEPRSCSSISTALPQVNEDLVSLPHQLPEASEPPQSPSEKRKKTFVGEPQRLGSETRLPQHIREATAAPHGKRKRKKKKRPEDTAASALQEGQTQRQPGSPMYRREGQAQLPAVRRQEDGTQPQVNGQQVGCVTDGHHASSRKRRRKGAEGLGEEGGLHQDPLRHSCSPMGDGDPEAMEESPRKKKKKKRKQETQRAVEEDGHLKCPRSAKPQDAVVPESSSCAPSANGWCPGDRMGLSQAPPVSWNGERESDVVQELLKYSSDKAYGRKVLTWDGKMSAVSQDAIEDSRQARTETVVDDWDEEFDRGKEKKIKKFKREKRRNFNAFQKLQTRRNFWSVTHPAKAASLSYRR
Summary of the method: as §1

USP38 = target: T2, USP38 (UniProt Q8NB14)
T2 sequence (whole entry): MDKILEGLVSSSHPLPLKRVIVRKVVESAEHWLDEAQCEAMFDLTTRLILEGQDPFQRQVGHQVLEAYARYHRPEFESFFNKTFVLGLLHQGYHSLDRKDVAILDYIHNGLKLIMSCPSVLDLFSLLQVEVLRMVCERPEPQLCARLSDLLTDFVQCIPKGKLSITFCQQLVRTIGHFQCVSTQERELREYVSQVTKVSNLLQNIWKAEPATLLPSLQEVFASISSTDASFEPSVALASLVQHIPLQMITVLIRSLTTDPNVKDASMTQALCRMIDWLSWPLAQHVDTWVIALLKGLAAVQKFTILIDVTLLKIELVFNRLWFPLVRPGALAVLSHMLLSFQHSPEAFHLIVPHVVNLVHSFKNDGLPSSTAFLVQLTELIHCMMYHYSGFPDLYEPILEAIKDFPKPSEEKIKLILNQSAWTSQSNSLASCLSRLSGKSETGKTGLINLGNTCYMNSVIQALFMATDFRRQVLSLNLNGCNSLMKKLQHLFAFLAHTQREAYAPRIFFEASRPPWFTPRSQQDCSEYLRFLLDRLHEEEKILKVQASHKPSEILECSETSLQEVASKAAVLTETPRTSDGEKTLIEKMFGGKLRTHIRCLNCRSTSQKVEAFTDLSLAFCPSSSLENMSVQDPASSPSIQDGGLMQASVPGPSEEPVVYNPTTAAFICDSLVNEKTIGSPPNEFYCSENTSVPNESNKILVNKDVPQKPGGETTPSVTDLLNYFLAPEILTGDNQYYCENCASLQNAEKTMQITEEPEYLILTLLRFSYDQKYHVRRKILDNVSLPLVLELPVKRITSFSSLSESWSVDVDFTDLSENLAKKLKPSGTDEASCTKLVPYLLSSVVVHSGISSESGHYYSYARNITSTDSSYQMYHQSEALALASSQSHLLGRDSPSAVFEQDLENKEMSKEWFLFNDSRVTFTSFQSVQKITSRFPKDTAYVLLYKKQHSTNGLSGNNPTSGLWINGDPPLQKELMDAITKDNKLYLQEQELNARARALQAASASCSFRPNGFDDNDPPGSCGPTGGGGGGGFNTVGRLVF
Summary of the method: as §1

USP39 = target: T3, USP39 (UniProt Q53GS9)
T3 sequence (whole entry): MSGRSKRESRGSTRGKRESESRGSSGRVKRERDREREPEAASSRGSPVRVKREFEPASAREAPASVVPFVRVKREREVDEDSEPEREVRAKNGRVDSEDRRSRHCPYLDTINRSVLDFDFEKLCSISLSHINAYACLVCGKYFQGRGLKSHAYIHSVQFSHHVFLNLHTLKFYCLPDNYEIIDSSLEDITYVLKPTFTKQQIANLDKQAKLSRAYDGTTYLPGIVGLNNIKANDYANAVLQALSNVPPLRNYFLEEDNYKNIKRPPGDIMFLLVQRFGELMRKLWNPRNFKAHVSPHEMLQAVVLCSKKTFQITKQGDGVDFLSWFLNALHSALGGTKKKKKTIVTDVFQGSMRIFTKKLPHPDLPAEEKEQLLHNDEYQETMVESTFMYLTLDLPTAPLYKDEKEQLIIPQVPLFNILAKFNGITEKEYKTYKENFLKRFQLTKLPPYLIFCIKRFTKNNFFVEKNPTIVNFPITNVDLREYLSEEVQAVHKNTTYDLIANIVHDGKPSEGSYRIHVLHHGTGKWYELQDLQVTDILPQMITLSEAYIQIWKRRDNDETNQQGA
Summary of the method: as §1

USP4 = target: T4, USP4 (UniProt Q13107)
T4 sequence (whole entry): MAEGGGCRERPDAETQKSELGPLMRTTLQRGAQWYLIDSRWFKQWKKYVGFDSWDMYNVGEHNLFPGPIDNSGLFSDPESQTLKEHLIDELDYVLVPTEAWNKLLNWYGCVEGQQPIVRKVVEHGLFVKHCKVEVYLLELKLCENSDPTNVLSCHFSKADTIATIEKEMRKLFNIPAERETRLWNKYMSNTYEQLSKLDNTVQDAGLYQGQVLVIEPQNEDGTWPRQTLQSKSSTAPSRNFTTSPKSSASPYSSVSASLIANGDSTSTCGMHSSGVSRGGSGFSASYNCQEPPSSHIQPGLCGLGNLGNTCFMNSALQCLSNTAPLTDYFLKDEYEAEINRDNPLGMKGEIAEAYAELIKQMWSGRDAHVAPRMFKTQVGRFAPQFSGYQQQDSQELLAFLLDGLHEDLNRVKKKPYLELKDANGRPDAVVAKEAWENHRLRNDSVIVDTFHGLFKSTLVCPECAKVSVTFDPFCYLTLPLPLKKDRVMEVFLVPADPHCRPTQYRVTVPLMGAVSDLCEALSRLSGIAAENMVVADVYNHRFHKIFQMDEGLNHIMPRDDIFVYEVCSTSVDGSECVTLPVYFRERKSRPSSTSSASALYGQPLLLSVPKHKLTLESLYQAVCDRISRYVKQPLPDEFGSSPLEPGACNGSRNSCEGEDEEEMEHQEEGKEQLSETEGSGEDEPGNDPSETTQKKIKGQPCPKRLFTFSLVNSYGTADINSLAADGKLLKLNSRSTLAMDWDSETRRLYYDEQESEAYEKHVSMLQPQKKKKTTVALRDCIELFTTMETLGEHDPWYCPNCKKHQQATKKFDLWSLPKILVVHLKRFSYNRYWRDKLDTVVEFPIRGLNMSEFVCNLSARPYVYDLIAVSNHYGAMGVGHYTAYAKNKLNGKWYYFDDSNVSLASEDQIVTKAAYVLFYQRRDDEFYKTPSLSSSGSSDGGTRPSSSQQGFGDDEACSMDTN
Summary of the method: as §1

Measured: log2 ratio of Biotin-Ahx-Ub-VS probe labelling

Sequence of USP34 (Q70CQ2 whole entry, the tested form may be a part): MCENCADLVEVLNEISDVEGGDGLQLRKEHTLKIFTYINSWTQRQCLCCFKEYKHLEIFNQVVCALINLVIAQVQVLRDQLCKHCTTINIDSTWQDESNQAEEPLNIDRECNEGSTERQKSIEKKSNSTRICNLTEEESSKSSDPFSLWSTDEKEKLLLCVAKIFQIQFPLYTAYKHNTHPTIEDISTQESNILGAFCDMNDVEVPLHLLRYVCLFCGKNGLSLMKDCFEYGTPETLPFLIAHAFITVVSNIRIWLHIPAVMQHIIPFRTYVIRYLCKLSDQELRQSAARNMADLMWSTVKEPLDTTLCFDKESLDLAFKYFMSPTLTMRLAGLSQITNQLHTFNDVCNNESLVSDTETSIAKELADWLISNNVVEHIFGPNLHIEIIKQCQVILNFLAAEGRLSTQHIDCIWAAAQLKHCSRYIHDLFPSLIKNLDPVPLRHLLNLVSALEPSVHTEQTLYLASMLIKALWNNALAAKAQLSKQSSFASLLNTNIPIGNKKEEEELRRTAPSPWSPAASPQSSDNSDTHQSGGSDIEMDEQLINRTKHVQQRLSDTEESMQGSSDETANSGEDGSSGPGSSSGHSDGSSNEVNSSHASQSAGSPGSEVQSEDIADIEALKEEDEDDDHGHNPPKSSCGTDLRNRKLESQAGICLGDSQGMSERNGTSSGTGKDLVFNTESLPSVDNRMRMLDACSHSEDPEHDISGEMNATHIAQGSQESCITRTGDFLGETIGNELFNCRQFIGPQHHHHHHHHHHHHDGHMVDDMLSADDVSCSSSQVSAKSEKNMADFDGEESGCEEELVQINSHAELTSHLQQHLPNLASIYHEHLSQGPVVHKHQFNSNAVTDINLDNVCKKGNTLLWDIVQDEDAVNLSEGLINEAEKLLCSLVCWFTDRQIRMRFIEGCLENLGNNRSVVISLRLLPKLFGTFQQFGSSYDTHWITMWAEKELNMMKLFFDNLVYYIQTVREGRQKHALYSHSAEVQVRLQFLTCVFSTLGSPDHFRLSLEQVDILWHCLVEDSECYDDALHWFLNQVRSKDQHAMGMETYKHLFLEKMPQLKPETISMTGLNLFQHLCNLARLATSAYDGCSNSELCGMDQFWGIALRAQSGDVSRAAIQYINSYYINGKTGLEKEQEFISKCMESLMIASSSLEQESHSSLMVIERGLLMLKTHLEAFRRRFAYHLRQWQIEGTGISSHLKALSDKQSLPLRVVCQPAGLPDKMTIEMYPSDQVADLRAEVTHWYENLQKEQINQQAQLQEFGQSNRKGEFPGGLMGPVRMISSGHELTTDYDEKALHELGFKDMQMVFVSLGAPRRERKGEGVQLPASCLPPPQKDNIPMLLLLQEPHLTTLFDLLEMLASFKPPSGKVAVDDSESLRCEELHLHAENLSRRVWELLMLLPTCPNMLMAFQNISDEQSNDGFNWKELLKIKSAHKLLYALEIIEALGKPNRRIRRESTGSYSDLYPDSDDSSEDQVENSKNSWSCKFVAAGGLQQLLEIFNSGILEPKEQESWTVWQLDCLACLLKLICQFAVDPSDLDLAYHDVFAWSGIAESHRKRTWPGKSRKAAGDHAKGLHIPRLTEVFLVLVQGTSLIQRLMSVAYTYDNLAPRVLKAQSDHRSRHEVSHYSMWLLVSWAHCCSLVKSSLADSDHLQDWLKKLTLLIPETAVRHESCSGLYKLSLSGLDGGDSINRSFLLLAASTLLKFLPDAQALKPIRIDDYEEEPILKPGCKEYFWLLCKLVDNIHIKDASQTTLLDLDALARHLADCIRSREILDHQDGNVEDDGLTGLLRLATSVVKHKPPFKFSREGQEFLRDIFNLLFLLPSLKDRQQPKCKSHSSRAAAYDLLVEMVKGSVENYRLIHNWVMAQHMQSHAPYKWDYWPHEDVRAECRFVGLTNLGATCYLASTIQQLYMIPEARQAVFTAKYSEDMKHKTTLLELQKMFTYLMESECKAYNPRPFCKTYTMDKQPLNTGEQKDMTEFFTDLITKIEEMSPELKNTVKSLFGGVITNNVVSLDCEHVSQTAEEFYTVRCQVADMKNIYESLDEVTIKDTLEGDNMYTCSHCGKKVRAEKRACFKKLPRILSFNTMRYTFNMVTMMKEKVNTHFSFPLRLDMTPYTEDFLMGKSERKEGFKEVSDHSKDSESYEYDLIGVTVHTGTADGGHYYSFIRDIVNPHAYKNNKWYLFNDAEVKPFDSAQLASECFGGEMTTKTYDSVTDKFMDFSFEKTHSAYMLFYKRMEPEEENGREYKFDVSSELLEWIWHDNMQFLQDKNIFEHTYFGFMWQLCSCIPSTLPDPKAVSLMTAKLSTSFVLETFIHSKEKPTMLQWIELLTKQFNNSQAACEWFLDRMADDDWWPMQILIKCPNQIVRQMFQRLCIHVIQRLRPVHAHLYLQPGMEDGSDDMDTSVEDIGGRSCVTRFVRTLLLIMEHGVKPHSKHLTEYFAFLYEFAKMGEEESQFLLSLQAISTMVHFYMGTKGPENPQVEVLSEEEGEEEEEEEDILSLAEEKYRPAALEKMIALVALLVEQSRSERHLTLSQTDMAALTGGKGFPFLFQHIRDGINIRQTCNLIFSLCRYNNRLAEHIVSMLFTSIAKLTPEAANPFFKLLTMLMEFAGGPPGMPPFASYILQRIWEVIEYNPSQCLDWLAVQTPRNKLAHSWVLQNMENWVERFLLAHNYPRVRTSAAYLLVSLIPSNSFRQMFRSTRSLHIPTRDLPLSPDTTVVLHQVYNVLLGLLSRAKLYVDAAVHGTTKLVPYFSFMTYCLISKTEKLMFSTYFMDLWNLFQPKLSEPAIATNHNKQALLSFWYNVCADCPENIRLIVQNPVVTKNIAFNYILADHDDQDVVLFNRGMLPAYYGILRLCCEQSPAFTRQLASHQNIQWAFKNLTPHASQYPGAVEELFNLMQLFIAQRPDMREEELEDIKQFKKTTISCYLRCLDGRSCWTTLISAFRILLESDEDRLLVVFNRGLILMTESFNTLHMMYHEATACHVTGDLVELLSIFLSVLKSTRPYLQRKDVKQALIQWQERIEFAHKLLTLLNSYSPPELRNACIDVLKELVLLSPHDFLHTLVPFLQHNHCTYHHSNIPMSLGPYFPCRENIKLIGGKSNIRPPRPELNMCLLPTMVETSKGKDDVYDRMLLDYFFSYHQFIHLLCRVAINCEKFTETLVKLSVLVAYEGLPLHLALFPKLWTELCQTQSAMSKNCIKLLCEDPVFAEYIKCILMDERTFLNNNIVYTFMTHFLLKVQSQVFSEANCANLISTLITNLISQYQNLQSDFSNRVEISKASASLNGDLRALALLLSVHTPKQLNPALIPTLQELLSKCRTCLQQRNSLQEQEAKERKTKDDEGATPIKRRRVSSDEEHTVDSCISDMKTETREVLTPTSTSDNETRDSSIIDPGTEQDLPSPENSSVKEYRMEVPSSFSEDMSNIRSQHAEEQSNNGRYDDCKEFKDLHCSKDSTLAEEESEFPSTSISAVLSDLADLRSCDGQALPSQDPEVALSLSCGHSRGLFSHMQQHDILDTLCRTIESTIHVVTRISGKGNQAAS

O=C(CCl)NC1CCOc2ccccc21 (stereo not given)
inactive: USP34 -0.539 | USP36 -0.388 | USP38 -0.738 | USP39 -0.0973 | USP4 -0.674
